# Like-named read-outs stand apart in the source and are kept apart here.
# Legend:
# Set-up in all cases: species or system human, MV4-11 + K-562 + COLO205 + SK-N-BE2 + OVCAR-8
# AGPS = settings: read-out: apparent Kd, n = 1
# NNT = settings: read-out: apparent Kd, compound concentrations: 100 nM and 1000 nM (sheet 'Samples'), n = 1
# AGK = settings: read-out: apparent Kd, n = 1
# MAP2K2 = settings: read-out: apparent Kd, compound concentrations: 100 nM and 1000 nM (sheet 'Samples'), n = 1
# CDKL5 = settings: read-out: apparent Kd; compound concentrations:100 nM and 1000 nM (sheet 'Samples'); n = 1
# CLK1 = settings: read-out: apparent Kd; compound concentrations:100 nM and 1000 nM (sheet 'Samples'); n = 1
# CLK2 = settings: read-out: apparent Kd; compound concentrations:100 nM and 1000 nM (sheet 'Samples'); n = 1
# CLK4 = settings: read-out: apparent Kd; compound concentrations:100 nM and 1000 nM (sheet 'Samples'); n = 1
# AKT1 = settings: read-out: apparent Kd; compound concentrations: 100 nM and 1000 nM (sheet 'Samples'), CATDS: 0.123574579018809; n = 1
# BMPR1A = settings: read-out: apparent Kd; compound concentrations: 100 nM and 1000 nM (sheet 'Samples'), CATDS: 0.16431444601058101; n = 1
# CAMK4 = settings: read-out: apparent Kd; compound concentrations: 100 nM and 1000 nM (sheet 'Samples'), CATDS: 0.11933253309467701; n = 1
# EGFR = settings: read-out: apparent Kd; compound concentrations: 100 nM and 1000 nM (sheet 'Samples'), CATDS: 0.109679225268286; n = 1
# ILK = settings: read-out: apparent Kd; compound concentrations: 100 nM and 1000 nM (sheet 'Samples'), CATDS: 0.116106966266716; n = 1
# OPA1 = settings: read-out: apparent Kd; compound concentrations: 100 nM and 1000 nM (sheet 'Samples'), CATDS: 0.52668483019397605; n = 1
# PIK3C3 = settings: read-out: apparent Kd; compound concentrations: 100 nM and 1000 nM (sheet 'Samples'), CATDS: 0.14677884590005799; n = 1
# ADRBK1 = settings: read-out: apparent Kd, compound concentrations: 100 nM and 1000 nM (sheet 'Samples'), n = 1
# AKT2 = settings: read-out: apparent Kd; compound concentrations: 100 nM and 1000 nM (sheet 'Samples'), CATDS: 0.16502460627676999; n = 1
# CDC42 = settings: read-out: apparent Kd; compound concentrations: 100 nM and 1000 nM (sheet 'Samples'), CATDS: 0.22290293584535001; n = 1
# DCTPP1 = settings: read-out: apparent Kd; compound concentrations: 100 nM and 1000 nM (sheet 'Samples'), CATDS: 0.21946869965493901; n = 1
# DJA1 = tested on: T1, DJA1; settings: read-out: apparent Kd; compound concentrations: 100 nM and 1000 nM (sheet 'Samples'), CATDS: 0.217792726025238; n = 1
# T1 construct: gene DNAJA1
# IRAK4 = settings: read-out: apparent Kd; compound concentrations: 100 nM and 1000 nM (sheet 'Samples'), CATDS: 0.188463756574588; n = 1
# COX5A = settings: read-out: apparent Kd; compound concentrations:100 nM and 1000 nM (sheet 'Samples'); n = 1
# TGFBR1 = settings: read-out: apparent Kd; compound concentrations:100 nM and 1000 nM (sheet 'Samples'); n = 1
# FLT4 = settings: read-out: apparent Kd; compound concentrations: 100 nM and 1000 nM (sheet 'Samples'), CATDS: 0.144028041300378; n = 1
# MAP4K5 = settings: read-out: apparent Kd; compound concentrations: 100 nM and 1000 nM (sheet 'Samples'), CATDS: 0.15363433252833; n = 1
# PLK1 = settings: read-out: apparent Kd; compound concentrations: 100 nM and 1000 nM (sheet 'Samples'), CATDS: 0.58980024549807997; n = 1
# SLK = settings: read-out: apparent Kd; compound concentrations: 100 nM and 1000 nM (sheet 'Samples'), CATDS: 0.13817903386438299; n = 1
# STK10 = settings: read-out: apparent Kd; compound concentrations: 100 nM and 1000 nM (sheet 'Samples'), CATDS: 0.15967879525120501; n = 1
# CSNK1G1 = settings: read-out: apparent Kd; compound concentrations: 100 nM and 1000 nM (sheet 'Samples'), CATDS: 0.16245140586904; n = 1
# NQO2 = settings: read-out: apparent Kd; compound concentrations: 100 nM and 1000 nM (sheet 'Samples'), CATDS: 0.164283529908442; n = 1
# PDXK = settings: read-out: apparent Kd; compound concentrations: 100 nM and 1000 nM (sheet 'Samples'), CATDS: 0.18883200846926201; n = 1
# TP53RK = settings: read-out: apparent Kd; compound concentrations: 100 nM and 1000 nM (sheet 'Samples'), CATDS: 0.1506883600127; n = 1
# VDAC3 = settings: read-out: apparent Kd; compound concentrations: 100 nM and 1000 nM (sheet 'Samples'), CATDS: 0.190251033630114; n = 1
# [1] = compound concentrations:100 nM and 1000 nM (sheet 'Samples')
compound,measurement,setting,value
Cc1cc(O)cc(C)c1/C=C/c1cncc(C(=O)N(C)C)c1 [GW427984X],potency estimated from few doses,"AGPS; compound concentrations: 100 nM and 1000 nM (sheet 'Samples'), CATDS: 0.49272906791281001",1860 nM
same,potency estimated from few doses,NNT; CATDS: 0.50748873234437097,1750 nM
Cc1ccc(S(=O)(=O)Nc2ccc(Nc3nccc(Nc4cccc5[nH]ncc45)n3)cc2)cc1 [GSK581271A],potency estimated from few doses,"AGK; compound concentrations: 100 nM and 1000 nM (sheet 'Samples'), CATDS: 0.56358245780801897",1530 nM
same,potency estimated from few doses,MAP2K2; CATDS: 0.44930961839154798,2420 nM
COc1ccc2c(-c3ccnc(Nc4cccc(OC(F)(F)F)c4)n3)cnn2n1 [GW810372X],potency estimated from few doses,AGK; [1],2270 nM
same,potency estimated from few doses,CDKL5,1850 nM
same,potency estimated from few doses,CLK1,82.4 nM
same,potency estimated from few doses,CLK2,20.2 nM
same,potency estimated from few doses,CLK4,120 nM
Cl.O=C(Nc1cccc(-c2nn3ncccc3c2-c2ccnc(Nc3cccnc3)n2)c1)c1c(F)cccc1F [GSK312879A],potency estimated from few doses,AKT1,1640 nM
same,potency estimated from few doses,BMPR1A,841 nM
same,potency estimated from few doses,CAMK4,1800 nM
same,potency estimated from few doses,EGFR,2310 nM
same,potency estimated from few doses,ILK,1950 nM
same,potency estimated from few doses,OPA1,116 nM
same,potency estimated from few doses,PIK3C3,1070 nM
Cc1cc(N2Cc3ccccc3C2)nc(Nc2ccc(S(=O)(=O)N3CCOCC3)cc2)n1.Cl [GSK1669917A],potency estimated from few doses,ADRBK1; CATDS: 0.38079622737555602,1290 nM
same,potency estimated from few doses,MAP2K2; CATDS: 0.29465532437802699,2170 nM
same,potency estimated from few doses,NNT; CATDS: 0.33555608244827101,1640 nM
O=C1N=C(N[C@H](CO)Cc2ccccc2)S/C1=C\c1ccc2ncccc2c1 [RO4503319-000],potency estimated from few doses,AKT2,2470 nM
same,potency estimated from few doses,CDC42,1290 nM
same,potency estimated from few doses,DCTPP1,1330 nM
same,potency estimated from few doses,DJA1,1350 nM
same,potency estimated from few doses,IRAK4,1810 nM
Fc1ccc(-c2cc(-c3c[nH]nc3-c3ccccn3)ccn2)cc1 [GW680975X],potency estimated from few doses,AGPS; [1],1790 nM
same,potency estimated from few doses,COX5A,132 nM
same,potency estimated from few doses,TGFBR1,960 nM
COc1cc2ncn(-c3cc(OCc4ccncc4Br)c(C(N)=O)s3)c2cc1OC [GW854278X],potency estimated from few doses,ADRBK1; CATDS: 0.136000830332002,2200 nM
same,potency estimated from few doses,FLT4,1880 nM
same,potency estimated from few doses,MAP4K5,1590 nM
same,potency estimated from few doses,PLK1,135 nM
same,potency estimated from few doses,SLK,2100 nM
same,potency estimated from few doses,STK10,1450 nM
CCn1cnc2c(N)ncnc21 [GW345098X],potency estimated from few doses,ADRBK1; CATDS: 0.15222698888400599,2400 nM
same,potency estimated from few doses,CSNK1G1,2080 nM
same,potency estimated from few doses,NQO2,2040 nM
same,potency estimated from few doses,PDXK,1560 nM
same,potency estimated from few doses,TP53RK,2450 nM
same,potency estimated from few doses,VDAC3,1540 nM
